We go through 26 molecules from PubChem BioAssay (Tox21).

Molecules are shown by their SMILES. Inconclusive results are not listed. Unmarked numbers belong to inactive results. Active and inactive are the calls of the source. Unless noted, the call rests on the fitted dose curve; in most records, active means well fitted curve in the direction sought with a large enough effect in the repeat runs; inconclusive means weak or mixed curves; inactive means no such curve, though single readings can be large; an effect the other way counts as inactive or inconclusive.

Experiment [1] is described as follows: qHTS assay to identify small molecule antagonists of the estrogen related receptor (ERR) signaling pathway from Tox21 library - cell viability counter screen (AID 1224834). Further: nearly all actives have a fitted effect of over 30% in size. The method in brief:
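Cytotoxicity of test substances is gauged in the same ERR cells used for the antagonist screen, after 17.5 h of compound treatment at 37 C, by CellTiter-Fluor fluorescence measured after 30 min.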
(In general: qHTS replaces the single test concentration by a dilution series.)

Experiment [2] has as its target Luciferin 4-monooxygenase (Photinus pyralis) (UniProt P08659). The experiment in a line: qHTS assay to identify small molecule inhibitors of firefly luciferase (AID 1224835). Further: nearly all actives have a fitted effect of over 25% in size. Further: potency means the concentration at half of the fitted maximal effect. On activity change, negative = inhibition: series mostly up to about 120 µM. The method in brief: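 Biochemical qHTS: compounds run as interplate titrations against purified firefly enzyme, with D-luciferin and ATP each at its KM concentration. Light output recorded by CCD imaging.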

Experiment [3] can be described thus: qHTS assay to identify small molecule agonists of the constitutive androstane receptor (CAR) signaling pathway - cell viability counter screen (AID 1224836). Further: series mostly up to about 92 µM; nearly all actives have a fitted effect of over 45% in size. The method in brief:
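Double-stable HepG2 hepatoma cells (hCAR plus CYP2B6-2.2kb) are treated for 23 h at 37 C with test compounds in 15-point concentration series. PK11195 at 0.75 uM final is co-added. Cell viability is quantified by CellTiter-Fluor.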

The target of experiment [4] is Nuclear receptor subfamily 1 group I member 3 (Homo sapiens) (UniProt Q14994). In words: qHTS assay to identify small molecule antagonists of the constitutive androstane receptor (CAR) signaling pathway (AID 1224838). Further: nearly all actives have a fitted effect of over 40% in size. The method in brief: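 Compounds were titrated across 15 concentrations onto HepG2 cells double-stably expressing hCAR and a CYP2B6-2.2kb reporter, together with 50 nM CITCO (final). After 24 h at 37 C, luciferase activity was measured by luminescence.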
Nuclear receptor subfamily 1 group I member 3 (Homo sapiens), sequence (Q14994 whole entry, looked up): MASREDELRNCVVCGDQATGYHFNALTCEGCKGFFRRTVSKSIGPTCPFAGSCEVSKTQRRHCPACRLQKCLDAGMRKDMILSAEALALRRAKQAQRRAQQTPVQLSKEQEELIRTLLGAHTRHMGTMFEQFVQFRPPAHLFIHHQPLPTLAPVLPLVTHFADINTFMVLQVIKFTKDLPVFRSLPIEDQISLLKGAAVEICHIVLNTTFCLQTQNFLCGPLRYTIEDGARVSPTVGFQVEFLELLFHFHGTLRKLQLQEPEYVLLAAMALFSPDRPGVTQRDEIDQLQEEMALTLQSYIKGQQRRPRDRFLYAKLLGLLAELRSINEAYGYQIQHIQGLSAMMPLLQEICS

Experiment [5] has the same target. The experiment in a line: qHTS assay to identify small molecule agonists of the constitutive androstane receptor (CAR) signaling pathway (AID 1224839). Further: series mostly up to about 92 µM; nearly all actives have a fitted effect of over 15% in size. An outline of the steps: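 Readout: firefly luciferase luminescence via ONE-Glo. System: HepG2 double-stable for hCAR and CYP2B6-2.2kb. Conditions: 15-point compound titration, PK11195 at 0.75 uM final, 24 h incubation.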

A short description of experiment [6]: qHTS assay to identify small molecule antagonists of the estrogen related receptor signaling pathway with the pleiotropic PPARgamma coactivator (PGC) from Tox21 10K library - cell viability counter screen (AID 1224840; active means well fitted cell-killing curve with a large enough effect in the repeat runs, not every such curve was filed as active; further: nearly all actives have a fitted effect of over 40% in size). The method in brief:
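Step one, plate 2,000 PGC/ERR cells per well; step two, incubate 6 h at 37 C/5% CO2; step three, pin-transfer compounds; step four, incubate 17.5 h; step five, add CellTiter-Fluor and read fluorescence after 30 min.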

Experiment [7] is described as follows: qHTS assay to identify small molecule antagonists of the estrogen related receptor signaling pathway with the pleiotropic PPARgamma coactivator (PGC) from Tox21 10K library (AID 1224841; call rule not given here; further: series mostly up to about 92 µM; actives are mostly falling curves and most rising ones were filed inactive; nearly all actives have a fitted effect of over 50% in size). An outline of the steps: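 Antagonism in this quantitative HTS is taken from loss of luciferase signal in PGC/ERR cells. Cells (2,000/well) are treated with compounds in DMSO after a 6 h settling period and read by One-Glo luminescence after 18 h.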

Experiment [8] is described as follows: qHTS assay to identify small molecule agonists of the estrogen related receptor signaling pathway with the pleiotropic PPARgamma coactivator (PGC) from Tox21 10K library (AID 1224842). Further: nearly all actives have a fitted effect of over 15% in size. The method in brief:
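PGC/ERR reporter cell line, 2,000 cells per well, incubated 6 h at 37 C before 23 nL compound in DMSO was added. After 18 h at 37 C, One-Glo luminescence read following 30 min at room temperature.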

The nature of experiment [9]: qHTS assay to identify small molecule antagonists of the constitutive androstane receptor (CAR) signaling pathway - cell viability counter screen (AID 1224837). Further: series mostly up to about 92 µM; nearly all actives have a fitted effect of over 45% in size. The method in brief:
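Multiplexed cytotoxicity read-out for the CAR antagonist screen: double-stable HepG2-CYP2B6-hCAR cells co-treated with 50 nM CITCO (final) and compound over 15 concentrations, incubated 23 hr, then assessed by CellTiter-Fluor fluorescence.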
On the % scale 0 is the no-effect control and ±100 the full control effect.

Luciferin 4-monooxygenase (Photinus pyralis), sequence (P08659 whole entry, looked up): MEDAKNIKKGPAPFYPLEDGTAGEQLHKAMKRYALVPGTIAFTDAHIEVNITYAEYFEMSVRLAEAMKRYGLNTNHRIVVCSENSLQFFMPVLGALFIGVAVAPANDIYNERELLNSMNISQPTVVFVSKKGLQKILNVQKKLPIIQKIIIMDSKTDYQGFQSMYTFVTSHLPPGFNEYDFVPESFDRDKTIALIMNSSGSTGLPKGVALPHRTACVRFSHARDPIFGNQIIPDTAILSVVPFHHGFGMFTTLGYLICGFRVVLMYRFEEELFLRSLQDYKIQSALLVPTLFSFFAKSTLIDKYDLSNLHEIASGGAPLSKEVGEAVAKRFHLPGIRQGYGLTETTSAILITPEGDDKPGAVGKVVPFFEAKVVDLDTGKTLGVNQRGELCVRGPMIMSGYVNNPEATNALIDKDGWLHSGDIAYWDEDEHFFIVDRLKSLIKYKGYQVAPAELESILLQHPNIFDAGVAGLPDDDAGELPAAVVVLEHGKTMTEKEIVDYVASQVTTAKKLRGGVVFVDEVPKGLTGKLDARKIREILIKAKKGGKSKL

On to `NC(=O)Cc1cccc(C(=O)c2ccccc2)c1N`, for which the Potency result in [1], in experiment [2], in experiment [3], in [4], in experiment [5] and in [6] was “inactive” throughout.

On to `CCCCCCCCCCCCCCCCOP(=O)([O-])OCC[N+](C)(C)C`, for which the Potency result in experiment [1], in [2], in experiment [3], in experiment [5], in [6] and in experiment [7] was “inactive” throughout. In [8], the Potency result is “inactive”.

Consider `O=C(O)[C@@H](O)[C@H](O)[C@H](O)[C@@H](O)C(=O)O`, for which the Potency entry in experiment [1], in experiment [2], in [3], in experiment [9], in experiment [6] and in experiment [7] was “inactive” in each case. The Potency entry in experiment [8] was “inactive”.

For the molecule `O=c1oc2c(O)c(O)cc3c(=O)oc4c(O)c(O)cc1c4c23`, the viability change, negative = cytotoxic in [1] is -2.26% [at 19 µM]; in experiment [3] it was -3.24% [at 19 µM]; in experiment [6], -7.93% [at 19 µM]. For the same molecule, in experiment [2], the Potency was 12 µM (active). Also, the activity, negative = inhibition in experiment [4] is 7.54% [at 19 µM]. Besides, in experiment [5], the activation was -0.67% [at 19 µM].

Regarding `C=C(C)C(=O)OCCOP(=O)(O)O`, the Potency entry in [1], in experiment [2], in experiment [3], in experiment [4], in [5] and in [6] was “inactive” in each case.

`CCN(CC)CC1CCCCN1CC(=O)N1c2ccccc2C(=O)Nc2cccnc21` (centres undefined): the Potency result in experiment [1], in experiment [2], in experiment [3], in [9], in experiment [6] and in experiment [7] was “inactive” in each case.

In the case of `O=S(=O)(O)C(F)(F)F`, the Potency entry in [1], in experiment [2], in experiment [3], in [4], in experiment [5] and in experiment [6] was “inactive” throughout. In addition, the Potency result in [7] and in [8] was “inactive” throughout.

As for `O=C1C=CC(=O)O1`, the Potency result in [1], in experiment [2], in [3], in experiment [9], in [6] and in [7] was “inactive” throughout. Further, the Potency entry in [8] is “inactive”.

As to `CC(C)C(=O)OC/C=C/c1ccccc1`, the Potency entry in [1], in experiment [3], in [9], in experiment [4], in experiment [5] and in experiment [6] was “inactive” each time. Further, the Potency entry in experiment [7] and in experiment [8] was “inactive” throughout.

Take `CC1(C)C(=O)N(Cl)C(=O)N1Br`: the Potency entry in experiment [1], in experiment [3], in [9], in experiment [4], in experiment [5] and in experiment [6] was “inactive” throughout.

`CC(C)(C)c1ccc(OC(=O)c2ccccc2O)cc1`: the Potency result in experiment [1], in experiment [3], in experiment [9], in [4], in [6] and in experiment [7] was “inactive” each time.

For `Cc1nnc(SCC2=C(C(=O)O)N3C(=O)[C@@H](NC(=O)Cn4cnnn4)[C@H]3SC2)s1`, the Potency result in experiment [1], in [3], in experiment [9] and in experiment [6] was “inactive” throughout.

`CC(C)NCC(O)COc1ccc(CCOCC2CC2)cc1` (centres undefined): the Potency entry in experiment [1], in [3], in experiment [9], in experiment [4], in experiment [5] and in experiment [6] was “inactive” each time.

Turning to `COC(=O)N[C@H](C(=O)N[C@@H](Cc1ccccc1)[C@@H](O)CN(Cc1ccc(-c2ccccn2)cc1)NC(=O)[C@@H](NC(=O)OC)C(C)(C)C)C(C)(C)C`, the Potency result in experiment [1], in experiment [3], in experiment [9], in experiment [5] and in [6] was “inactive” each time.

Regarding `CCCCCOc1ccc(C2SC(=O)NC2=O)cc1OCC` (centres undefined), the Potency entry in [1], in experiment [3], in [9], in experiment [4] and in experiment [6] was “inactive” in each case.

Turning to `CC(=O)O[C@H]1CC[C@@]2(C)C(=CC[C@@H]3[C@@H]2CC[C@]2(C)C(C(C)=O)=CC[C@@H]32)C1`, the Potency result in [1], in [3], in experiment [9], in experiment [4], in experiment [5] and in experiment [6] was “inactive” in each case.

As to `NC(Cc1ccc(F)cc1)C(=O)O` (centres undefined), the viability change, negative = cytotoxic in experiment [1] was 0.439% [at 8.39 µM]; in experiment [6], 2.83% [at 8.39 µM]. The activity change, negative = inhibition in [2] was 1.28% [at 10.5 µM]. The activity, negative = inhibition in experiment [7] was 25.2% [at 8.39 µM]. Besides, the activation in [8] was 1.4% [at 8.39 µM].

`CC(C)NC[C@@H](O)COc1cccc2ccccc12`: the Potency result in [1], in experiment [3], in experiment [9], in experiment [4], in [5] and in experiment [6] was “inactive” each time.

On to `CCCCCCCCc1ccc(S(=O)(=O)O)cc1`, for which the Potency entry in [1], in experiment [3], in experiment [9], in [4], in experiment [5] and in experiment [6] was “inactive” each time.

For the molecule `Cc1onc(-c2ccccc2)c1C(=O)Cl`, the Potency entry in [1], in experiment [2], in experiment [9], in [4] and in experiment [6] was “inactive” throughout.

With `O=c1[nH]cnc2c1ncn2[C@@H]1O[C@H](CO)[C@@H](O)[C@H]1O`, the Potency entry in [1], in experiment [3], in [9], in experiment [4], in experiment [5] and in experiment [6] was “inactive” in each case. Also, the Potency result in [7] and in [8] was “inactive” each time.

For the molecule `C=O`, the Potency result in experiment [1], in experiment [3], in experiment [9], in experiment [4], in experiment [5] and in experiment [6] was “inactive” throughout. Moreover, the Potency result in experiment [7] and in experiment [8] was “inactive” throughout.

On to `COc1cc(Cl)ccc1Cl`, for which the Potency entry in experiment [1], in [3], in [9], in [4], in experiment [5] and in experiment [6] was “inactive” each time.

Regarding `CN1[C@@H]2CC[C@H]1CC(OC(=O)c1c[nH]c3ccccc13)C2` (some centres undefined), the Potency result in [1], in experiment [3], in experiment [9], in [4], in [5] and in experiment [6] was “inactive” throughout.

On to `CC(C)C(=O)OCC(C)(C)C(O)C(C)C` (centres undefined), for which the Potency result in experiment [1], in experiment [3], in [9] and in experiment [6] was “inactive” in each case.

For the molecule `CC(=O)N(CC(O)CN(C(C)=O)c1c(I)c(C(=O)NCC(O)CO)c(I)c(C(=O)NCC(O)CO)c1I)c1c(I)c(C(=O)NCC(O)CO)c(I)c(C(=O)NCC(O)CO)c1I` (centres undefined), the Potency entry in [1], in experiment [3], in [9], in [4], in [5] and in [6] was “inactive” throughout.
